Laboratory results as given in PubChem BioAssay (NCATS).
Values joined by “and” are separate entries in the source; they are usually repeats but may differ in a detail not shown here. Equal entries are not always repeated. Inconclusive results are not listed. Unmarked numbers belong to inactive results. Calls follow the shape of the dose curve; as a rule, active = well fitted activation curve with a large enough effect; inconclusive = small, poorly fitted or top-dose-only effect; inactive = no such curve, though single readings can be large or run the other way. Peptide text beside a SMILES is read from it.

Molecular target: Cellular tumor antigen p53 (Homo sapiens) (UniProt P04637)
Sequence (P04637 whole entry, looked up): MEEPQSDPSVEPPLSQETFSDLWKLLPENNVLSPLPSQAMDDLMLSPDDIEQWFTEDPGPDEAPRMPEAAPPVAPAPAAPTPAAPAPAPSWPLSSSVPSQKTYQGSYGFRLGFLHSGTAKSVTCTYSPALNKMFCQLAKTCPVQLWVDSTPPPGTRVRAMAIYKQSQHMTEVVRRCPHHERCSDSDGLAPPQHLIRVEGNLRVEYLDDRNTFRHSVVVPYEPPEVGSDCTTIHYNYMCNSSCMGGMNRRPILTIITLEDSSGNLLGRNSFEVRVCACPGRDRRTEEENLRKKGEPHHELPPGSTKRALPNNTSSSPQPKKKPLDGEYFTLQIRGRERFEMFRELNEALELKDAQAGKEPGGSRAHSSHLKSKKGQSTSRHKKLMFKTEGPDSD
Assay: Primary qHTS for small molecule compounds that upregulate eGFP-tagged delta133p53alpha (in N-terminal) cells. (AID 2060322);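 also: cells pre-induced with doxycycline then dosed without doxycycline; series mostly up to about 56 µM; 0% = DMSO vehicle and 100% = reference activator; nearly all actives have a fitted effect of over 75% in size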
Conditions: NCI-H358 eGFP-delta133p53alpha fluorescence, 24 h; activation: hits give high values
Outline: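 NCI-H358 cells pre-induced 24 h with 10 ng/ml doxycycline for eGFP-delta133p53alpha, plated dox-free and exposed 24 h at 37C to titrated compounds. Fixed, Hoechst-stained; gated GFP peak intensity by laser scanning cytometry, normalized to DMSO (0%) and 57.5 uM 5-azacytidine (100%).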

Row | SMILES | activation
1 | C/C(=C\CC[C@@H](C)[C@H]1CC(O)[C@@]2(C)C3CC[C@H]4C(C)(C)[C@@H](OC5OCC(O)C(O)C5OC5OC(CO)C(O)C(O)C5O)CC[C@@]45C[C@@]35CC(O)[C@]12C)C(=O)O (some centres not stated) | -16.8%
2 | C/C(=C\CCC(C(=O)O)C1CCC2(C)C3=C(CCC12C)C1(C)CCC(=O)C(C)(C)C1CC3)C(=O)O (configuration not stated) | 1.53%
3 | C[C@@H](O)[C@H](N)C(=O)N1CCC[C@H]1C(=O)N1CCC[C@H]1C(=O)N[C@H](C(N)=O)[C@@H](C)O (H-TPPT-NH2) | 1%
4 | CNC(=O)c1ccccc1Sc1ccc2c(/C=C/c3ccccn3)n[nH]c2c1 | -18.6% and -9.82%
5 | CC(C)CC1(C(=O)OCc2ccc(O[C@@H]3O[C@H](CO)[C@@H](O)[C@H](O)[C@H]3O)cc2)CC(=O)OC(C(=O)O)CC(=O)OCC2OC(O1)C(OC(=O)/C=C/c1ccc(O)cc1)C(O)C2O (some centres not stated) | 3.05%
6 | CC(C#N)C(C)O[C@@H]1O[C@H](CO)[C@@H](O)[C@H](O)[C@H]1O (some centres not stated) | 24.1%
7 | COCC(c1ccc(C(F)(F)F)cc1)N1CCN(C2(C)CCN(C(=O)c3c(C)ncnc3C)CC2)CC1C (configuration not stated) | 12.4%
8 | COC(=O)C1=CO[C@@H](O[C@@H]2O[C@H](CO)[C@@H](O)[C@H](O)[C@H]2O)[C@H]2[C@@H]1C=C[C@@]21C=C([C@H](C)O)C(=O)O1 | 13.4%
9 | Cc1cc2c(c(=O)o1)C=C1CC[C@H]([C@H](C)Cn3cnc(=N)c4[nH]cnc43)C[C@@H]1O2 | 14.3%
10 | CC(C)=C[C@@H]1[C@H](CO[C@@H]2O[C@H](CO)[C@@H](O)[C@H](O)[C@H]2O)C1(C)C | -9.82%
11 | C=C1C[C@@]23CCC4[C@@](C)(CCC[C@@]4(C)C(=O)OC)C2CC[C@@H]1C3 (some centres not stated) | -32.8%
12 | COc1cccc2c1CCC[C@H]2CN(C)CCc1ccc2ccoc2c1 | -3.57%
13 | C=CC(C)(O)CC/C=C(/C)C(=O)OC1C(OC2OCC(OC3OC(CO)C(O)C(O)C3O)C(OC3OCC(O)C(OC4OC(C)C(O)C(O)C4O)C3O)C2O)COC(OC(=O)C23CCC(C)(C)CC2C2=CCC4C5(C)CCC(OC6OC(CO)C(OC7OC(CO)C(O)C(OC8OCC(O)C(O)C8O)C7O)C(O)C6O)C(C)(C)C5CCC4(C)C2(C)CC3O)C1O (configuration not stated) | -12.2%
14 | C=C1C2(C)CC3C4(C)OC(C5OC56C4=CC(=O)OC6(C)C)C3(C)C13C(=O)OC(C)C3(O)C2=O (configuration not stated) | -9.92%
15 | CCOC(=O)c1c(C)nn(-c2cccc([N+](=O)[O-])c2)c1C | -9.67%
16 | C[C@@H]1O[C@@H](OC[C@H]2O[C@@H](Oc3cc(O)cc4c3C(=O)C(O)(Cc3ccc(O)cc3)O4)[C@H](O)[C@@H](O)[C@@H]2O)[C@H](O)[C@H](O)[C@H]1O (some centres not stated) | -11.5%
17 | C=C1CCC2(OC1)OC1CC3C4CC=C5CC(O)CC(O[C@@H]6OC[C@@H](O)[C@H](O)[C@H]6O)C5(C)C4CCC3(C)C1(O)C2C (some centres not stated) | 5.34%
18 | C[C@@H]1O[C@@H](O[C@@H]2[C@@H](O)[C@H](O[C@@H]3[C@@H](O)[C@@H](O)[C@H](O[C@H]4[C@H](OC(=O)[C@]56CCC(C)(C)C[C@H]5C5=CCC7[C@@]8(C)C[C@H](O)[C@H](O[C@@H]9O[C@@H](C)[C@H](O)[C@@H](O)[C@H]9O)[C@@](C)(CO)C8CC[C@@]7(C)[C@]5(C)C[C@H]6O)O[C@H](C)[C@H](O)[C@@H]4O)O[C@H]3C)OC[C@H]2O)[C@H](O)[C@H](O)[C@H]1O (some centres not stated) | 19.6%
19 | CC1=CC(=O)CC(C)(C)C1CCC(C)O[C@@H]1O[C@H](CO[C@@H]2OC[C@@H](O)[C@H](O)[C@H]2O)[C@@H](O)[C@H](O)[C@H]1O (some centres not stated) | -10.7%
20 | CC(=O)OC1C(=O)C2C3OCC4=C3[C@@](C)(CC[C@@H]4O)CC[C@]2(C)[C@H]1C(C)C (some centres not stated) | -14.5%
21 | Cn1ccc(NC(=O)c2cc(Oc3ccc(C(=O)N4CCC4)c(F)c3)c3c(c2)OC(C)(C)C3)n1 | -12.3%
22 | CC1CC[C@]2(C(=O)O)CC[C@]3(C(=O)O)C(=CCC4[C@@]5(C)CC[C@H](OC6OC(C)C(O)C(OC7OC(CO)C(O)C(O)C7O)C6O)C(C)(C)C5CC[C@]43C)C2C1C (some centres not stated) | -8.04%
